This is a sample that favours compounds with a hit; in the whole collection about 4.7% have one here.
D1 agonist: human D1 receptor agonism | HEK293 T-REx D1 cells, calcium flux, agonist mode | activation, % at 2 µM | 360,000 tested, 1% active; further: 0% is about no effect
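Inducible HEK293 T-REx D1 cells, force-coupled to calcium signalling, were plated at 4000 cells/well with tetracycline and held overnight at 30 C. After no-wash calcium dye loading, compound-evoked calcium rise over 180 s flagged agonists.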
TRHR PAM: allosterically enhances the human TRH receptor. enhancement, % at 2 µM. 360,000 tested, 0.66% active. P34981. AID 493056. TRHR cells, fluo-8 calcium fluorescence, EC20 TRH enhancement; in the data active means enhancement above about 30%; further: 0% is about no effect
Target sequence (P34981 whole entry, looked up): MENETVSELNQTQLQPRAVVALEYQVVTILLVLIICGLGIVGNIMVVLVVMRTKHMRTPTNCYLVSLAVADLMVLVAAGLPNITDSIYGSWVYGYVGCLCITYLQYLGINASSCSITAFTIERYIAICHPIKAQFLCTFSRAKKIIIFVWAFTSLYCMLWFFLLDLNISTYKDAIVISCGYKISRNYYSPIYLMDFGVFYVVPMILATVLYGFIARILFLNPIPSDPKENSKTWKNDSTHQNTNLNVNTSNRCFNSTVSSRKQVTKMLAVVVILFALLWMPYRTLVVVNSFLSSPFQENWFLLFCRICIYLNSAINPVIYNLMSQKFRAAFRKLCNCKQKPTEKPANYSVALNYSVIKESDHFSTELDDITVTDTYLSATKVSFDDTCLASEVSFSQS
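TRHR-expressing cells loaded with fluo-8 calcium dye were read kinetically (ex 480/em 530) during compound addition, then stimulated with an EC20 of TRH (10 nM final). Enhancement of the Gq-mediated intracellular calcium response was scored.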
TRHR agonist: agonists of human TRH receptor; P34981; TRHR cells, calcium flux fluo-8, FDSS agonist mode; activation, % at 2 µM; 360,000 tested, 0.18% active; AID 493084; further: 0% is about no effect
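Steps: seed TRHR cells overnight; add fluo-8 no-wash Ca dye, RT 30 min–1.5 h; record 10 s baseline; pin-transfer compounds; monitor fluorescence 1 cycle/s for the agonist window. Calcium increases flag candidate agonists.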
D1 PAM: potentiators of human D1 dopamine receptor. HEK293 TREx D1 cells, calcium flux, dopamine EC20 potentiation. potentiation, % at 10 µM. 360,000 tested, 0.036% active. P21728; in the data active means potentiation above about 30%; further: 0% is about no effect
D1 antag: antagonists of human D1 dopamine receptor. HEK293 TREx D1 cells, calcium flux, dopamine EC80; stronger effect = lower value. activity change, negative = inhibition, % at 10 µM. P21728. 360,000 tested, 3.2% active. AID 504652; in the data active means activity change below about -30%; further: on the % scale 0 is the no-effect control and ±100 the full control effect
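After overnight tetracycline induction at 30 C, force-coupled D1 HEK293 cells took up a no-wash calcium dye at room temperature. Compounds were added and monitored 180 s, and the response to EC80 dopamine was then recorded.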
The depositor's hits bear a star; / = no result shown; ! = repeats disagree. Unless noted, no stated cut-off is given here; in the data, active means activation above about 30%; inactive means the rest.

SMILES	D1 agonist	TRHR PAM	TRHR agonist	D1 PAM	D1 antag
CCOc1cc(C)c(Cl)cc1S(=O)(=O)N1CCCC1	0.9	-2.5	-0.9	-3.8	-9.5
COc1ccc(CCC(C)NCc2cc(OC)cc(OC)c2)cc1 (stereo not drawn)	8.0	14.3	-0.4	-6.3	-28.5
COc1ccc(-c2csc(NC(=O)CS(=O)(=O)c3ccccc3)n2)cc1	3.0	0.7	-0.4	0.4	6.6
O=c1c2ccccc2nc(/C=C/c2c[nH]c3ccccc23)n1-c1ccc([N+](=O)[O-])cc1	-0.3	-3.2	-0.1	-2.4	-13.5
CC(=O)c1ccc(S(=O)(=O)N2CCC(NC(=O)Nc3cccc(F)c3)CC2)cc1	-0.1	-3.6	-1.9	-0.3	-34.3*
Cc1cc(S(=O)(=O)n2ccnc2C(C)C)cc([N+](=O)[O-])c1C	0.3	6.1	1.0	-1.0	1.5
COc1ccccc1CNc1nc2nc(C)c(Cl)c(C)n2n1	-1.7	3.6	-1.6	0.0	2.2
NC(=O)c1ccc(NC(=O)COC(=O)CCC(=O)c2ccc(Cl)cc2)cc1	2.2	0.9	0.3	-7.0	-31.2*
CCC(C)c1ccc(NC(=S)NC2CCN(Cc3ccccc3)CC2)cc1 (stereo not drawn)	21.8	0.5	2.6	-4.8	-12.4
COc1cc(C(=O)NCC(=O)N/N=C/c2ccccn2)cc(OC)c1OC	-2.4	34.9*	0.6	0.9	6.2
CCOc1cc2c(cc1C(C)(C)C)NC(=O)CS2	-0.2	-2.6	-0.4	-1.7	-85.1*
CCN(CC)C(=O)CN(c1cc2c(cc1OC)oc1ccccc12)S(=O)(=O)c1ccccc1	2.0	-3.6	1.1	-10.8	-67.7*
CS(=O)(=O)N(CC(=O)NCC1CCCO1)c1cc(Cl)cc(Cl)c1 (stereo not drawn)	2.4	-1.2	-0.2	-3.2	-49.9*
Cn1cnc(S(=O)(=O)N2CCC(C(=O)N3CCN(c4ccccc4F)CC3)CC2)c1	-1.3	-4.7	0.3	0.2	7.7
Cc1ccc(Cl)cc1Nc1nn2c(=O)c3ccc(C(=O)NCc4ccc(F)cc4)cc3nc2s1	1.6	-0.5	-1.2	-4.3	-33.4*
Cc1ccc(S(=O)(=O)CNC(=S)c2ccc3ccccc3c2)cc1	0.7	-2.4	0.6	-5.5	-11.4
CCCC1=NN2C(=N)/C(=C\c3ccc(OCCOc4ccc(NC(C)=O)cc4)c(OC)c3)C(=O)N=C2S1	1.0	30.6*	0.8	-4.0	-17.8
COc1ccc(OC)c(CNS(=O)(=O)c2ccc(-c3coc(C)n3)cc2)c1	9.7	-0.6	0.0	-3.2	-9.6
CC(NC(=O)c1cc2cc(F)ccc2[nH]1)c1ccccc1 (stereo not drawn)	17.0	25.2	0.5	-16.3	-55.1*
Cc1cccc2cc(CN(Cc3ccco3)S(=O)(=O)c3ccc4c(c3)OCCO4)c(=O)[nH]c12	2.7	-2.8	0.2	1.8	-50.7*
Cc1nn(C2CCS(=O)(=O)C2)c(Cl)c1/C=C/C(=O)OCC(=O)c1cc(C)n(-c2ccc(F)cc2)c1C (stereo not drawn)	8.6	-1.2	0.1	-6.3	-30.9*
CCCOC(=O)c1c(NC(=O)C2c3ccccc3Oc3ccccc32)sc2c1CCC(C)C2 (stereo not drawn)	1.1	9.4	-0.2	-3.9	-5.2
COc1ccc(CCNC(=O)C(=O)NCC2OCCCN2S(=O)(=O)c2cc(C)ccc2C)cc1 (stereo not drawn)	0.7	-1.2	-0.4	3.1	-44.1*
COc1ccc(OC)c(NC(=O)Cn2ccc3ccccc3c2=O)c1	-1.0	1.3	-0.6	-3.0	0.3
O=C(NCCCn1ccnc1)c1cccc(S(=O)(=O)Nc2ccc(Br)cc2)c1	51.2*	35.8*	-0.3	5.0	7.5
SMILES	D1 agonist	TRHR PAM	TRHR agonist	D1 PAM	D1 antag
Cc1cccc2c1-c1sc(C(=O)NCc3ccc(Cl)cc3)cc1CO2	3.6	-3.0	0.1	-7.3	-4.2
O=c1[nH]c2ccccc2nc1/C=C/c1ccc(F)cc1	35.3*	1.4	-2.4	-4.8	-8.6
O=C(Nc1cccc([N+](=O)[O-])c1)Nc1cccs1	23.5	1.3	0.7	-11.5	-35.4*
CCCCn1c(N)c(N(CC)C(=O)C2CCCC2)c(=O)[nH]c1=O	3.0	36.5*	0.2	-2.8	6.8
Cc1ccc(-n2nnnc2-c2ccccc2)cc1	6.3	-1.9	-2.2	-2.8	-5.1
O=C(COc1ccccc1[N+](=O)[O-])Nc1cc(-c2nc3cc(Cl)ccc3o2)ccc1Cl	0.3	1.2	1.4	-2.1	-45.2*
O=[N+]([O-])c1ccc(O)c(-c2cc(C(F)(F)F)nc(-c3ccccc3)n2)c1	35.7*	-5.9	7.3	-6.2	-48.1*
Cc1cc(-c2nnc3n2N=C(c2ccc(-c4ccccc4)cc2)CS3)n[nH]1	62.6*	-6.5	-0.5	-3.7	0.8
C#CCOCCOCCOCCNc1nc(N2CCN(C(=O)CCCCCCCCCCNC(=O)[C@@H](CCSC)n3cc(CCO)nn3)CC2)nc(N2CCN(C(=O)CCCCCCCCCCNC(=O)[C@H](CO)n3cc(CCCCCN)nn3)CC2)n1	3.4	-3.4	-0.2	-5.8	-39.5*
CNS(=O)(=O)c1ccc(NC(=O)Nc2cccc(F)c2)cc1	4.2	-3.9	1.4	-10.7	-49.5*
COc1ccc(OCC(=O)Nc2ccc(S(=O)(=O)N3CCN(C)CC3)cc2)cc1	7.7	-2.5	-0.2	-6.4	-38.6*
CCCCNC(=O)c1cc2c(=O)n3cccc(C)c3nc2s1	0.2	-3.6	-0.1	-5.9	3.0
CC(=O)Nc1cccc(C(=O)OCC(=O)NC2CCCCCCC2)c1	5.7	23.8	1.7	-4.8	-38.9*
CCCc1c(NC(=O)Nc2ccc(F)cc2)cnn1-c1ccc(Cl)cc1	19.4	-0.7	1.7	-4.3	-43.1*
Cn1c(NC(=O)c2cc(Br)ccc2Cl)cc(=O)n(C)c1=O	32.8*	2.1	-0.2	-5.5	8.6
CCn1c(CNc2ccc(F)cc2)nnc1SCC(=O)N1CCCc2ccccc21	2.3	0.1	0.1	1.4	-30.7*
CCc1ccc(CNC(=O)CN2C(=O)C3CCCCN3c3ccc(C(=O)N4CCCC4)cc32)cc1 (stereo not drawn)	-0.6	-7.6	-0.9	8.7	9.1

Screening data deposited in PubChem by National Center for Advancing Translational Sciences (NCATS).
